About 79,000 compounds went through this panel and 15% of them were active in at least one assay; those are over-represented in the sample as a whole. Active and inactive are the calls of the source. Rule as the data show it: active = growth inhibition above about 70%; inactive = the rest.
Columns and labels:
[1] = NCI Yeast Anticancer Drug Screen. Data for the rad50 strain (AID 155);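 also: 0% = growth of vehicle-only cultures of the same strain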; details: S. cerevisiae rad50 strain growth inhibition; at 50.0 µM; stronger effect = higher value
Outline: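 Inhibition values express reduced yeast growth in compound-treated cultures relative to vehicle-treated controls.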

[2] = NCI Yeast Anticancer Drug Screen. Data for the mec2-1 strain (AID 157); details: S. cerevisiae mec2-1 strain, at 50.0 µM, stronger effect = higher value
Outline: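 Growth inhibition is read against vehicle-treated controls after compound exposure of the mec2-1 yeast strain, which is defective in DNA damage repair or cell cycle control.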

[3] = NCI Yeast Anticancer Drug Screen. Data for the sgs1 mgt1 strain (AID 161);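 also: 0% = growth of cultures given vehicle only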; details: S. cerevisiae sgs1 mgt1 strain, at 50.0 µM, stronger effect = higher value
Outline: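 This yeast growth screen uses a strain with defined DNA-repair lesions; compound-treated growth is compared with vehicle-treated growth.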

[4] = NCI Yeast Anticancer Drug Screen. Data for the cln2 rad14 strain (AID 165);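 also: 0% = growth equal to vehicle treated cultures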; details: S. cerevisiae cln2 rad14 strain, at 50.0 µM, stronger effect = higher value
Outline: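 Growth inhibition, relative to vehicle-treated controls, is the read-out. The test organism is a yeast strain with defined genetic alterations, cln2 rad14.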

[5] = NCI Yeast Anticancer Drug Screen. Data for the bub3 strain (AID 167); details: S. cerevisiae bub3 mutant strain, at 50.0 µM, stronger effect = higher value
Outline: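 Steps: expose the mutant yeast strain to compound; grow alongside vehicle-treated cultures; measure growth; express inhibition against the vehicle cultures.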

[6] = NCI Yeast Anticancer Drug Screen. Data for the mlh1 rad18 strain (AID 175); details: S. cerevisiae mlh1 rad18 strain growth inhibition; at 50.0 µM; stronger effect = higher value
Outline: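 Cells of a genetically altered yeast strain, deficient in DNA damage repair, were treated with compound. Their growth was then compared with that of vehicle-treated cultures to give inhibition.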

Measured: growth inhibition

CN(C)CCCC(O)c1cccc2ccccc12 (configuration not stated)
inactive: [1] 25.4% | [2] -12.6% | [3] 10.7% | [4] -4.65% | [5] 0.8% | [6] 24.4%

C=C(C)C(=O)O[C@H]1C[C@@]23O[C@@H]2CCC(=C[C@H]2OC(=O)C(=C)[C@H]12)COC3O (some centres not stated)
inactive: [1] 16.8% | [2] -12.6% | [3] 14.8% | [4] 9.45% | [5] 7.7% | [6] -22.8%

COc1ccc(C2OC3=Nc4cc(C)c(C)cc4NC3C2=O)cc1OC (configuration not stated)
inactive: [1] 15.7% | [2] -6.75% | [3] -6.15% | [4] -1.9% | [5] -23.4% | [6] 1.9%

Cc1ccc(Cl)cc1N
inactive: [1] 11.8% | [2] 31.1% | [3] 8.25% | [4] -27% | [5] 0.85% | [6] 18.8%

COc1ccccc1-n1on1-c1ccccc1OC
inactive: [1] 4.3% | [2] 18.1% | [3] -3.4% | [4] -30.9% | [5] 9.75% | [6] 20.1%

CC(=O)Oc1cccc2c(/C=N/NC(N)=S)ncc(C)c12
active: [1] 87.6% | [2] 78.3% | [3] 86.7% | [4] 83.5% | [5] 84.6% | [6] 90.3%

O=C(O)C1=C(C(=O)O)C2CCC1C2
inactive: [1] -25.1% | [2] -33.5% | [3] -23.2% | [4] 2.65% | [5] -11.8% | [6] -14.4%

Nc1nc(-c2ccco2)cc(-c2ccc(CO)o2)n1
inactive: [1] -21.8% | [2] 3.5% | [3] -10.2% | [4] 8.25% | [5] 16% | [6] 3.9%

CCCCOC(=O)C1CCCC1=O (configuration not stated)
inactive: [1] -14.6% | [2] -31.9% | [3] -2.15% | [4] 1.45% | [5] -43.1% | [6] 9.05%

O=Cc1c(CO)cc(O)c(O)c1O
inactive: [1] -12.4% | [2] -0.1% | [3] 16.1% | [4] -30.6% | [5] 2.9% | [6] 6.55%

O=C(N/N=C/c1ccccc1)c1c(-c2cccnc2)cnc2ccccc12
inactive: [1] -12.8% | [2] -9.3% | [3] -10.6% | [4] 10.9% | [5] 12.3% | [6] 14.3%

COc1ccc2c(c1)CCc1nc(N)nc(N)c1-2
inactive: [1] -3.9% | [2] 4.1% | [3] -14.2% | [4] -40.5% | [5] -16.1% | [6] 11.8%

O=C(O)c1c(Br)c(Br)c(Br)c(Br)c1C(=O)Nc1ccccc1C(F)(F)F
inactive: [1] -8.55% | [2] -11.4% | [3] -2.65% | [4] -2.75% | [5] 8.05% | [6] -12.2%

COC(=O)C1Cc2cc(OC)c(OC)cc2C(c2ccc(OC)c(OC)c2)C1C(N)=O (configuration not stated)
inactive: [1] -7.9% | [2] 11.3% | [3] -8.3% | [4] 0.25% | [5] -0.9% | [6] -1.95%

O=c1c[n+]([O-])c2ccccc2n1O
inactive: [1] 10.8% | [2] -3.75% | [3] 3.75% | [4] -27.1% | [5] -5.7% | [6] 11.8%

C=CCC1=C(C)C(OC(=O)/C=C/c2ccco2)CC1=O (configuration not stated)
inactive: [1] 10.3% | [2] -5.2% | [3] 8.6% | [4] -5.5% | [5] 30.3% | [6] -0.2%

CCCCCCCCCCN(CCCCCCCCCC)CC(O)c1cc(-c2ccc(Cl)cc2)nc2ccccc12 (configuration not stated)
inactive: [1] 25.6% | [2] 17.1% | [3] 39.4% | [4] 31.2% | [5] 34.6% | [6] 50.2%

Cc1nc(-c2ccccc2)ncc1C(O)CN1CCCCC1 (configuration not stated)
inactive: [1] -21.7% | [2] 25.6% | [3] 18.1% | [4] -43.2% | [5] 20.5% | [6] 2.25%

O=c1c2ccccc2c(=O)n2n1C1C=CC2C1
inactive: [1] -5% | [2] -7.15% | [3] 1.55% | [4] -6.4% | [5] 4.5% | [6] -4.55%

Nc1cccc([N+](=O)[O-])c1O
inactive: [1] 4.75% | [2] 2.45% | [3] 12.7% | [4] 9.75% | [5] 5.4% | [6] 12.4%

CCOC(=O)CNc1c(OCc2ccccc2)c(=O)c1=O
inactive: [1] -8.05% | [2] -10.8% | [3] -18.1% | [4] -3.65% | [5] -16.2% | [6] 5.8%

CCC(C)NC(=O)c1ccc(Cl)cc1Cl (configuration not stated)
inactive: [1] 15.8% | [2] -18.5% | [3] -12.7% | [4] -68.5% | [5] -28.9% | [6] -22.6%

Oc1c(CN2CCOCC2)cc(CN2CCOCC2)cc1CN1CCOCC1
inactive: [1] 7.7% | [2] 0.5% | [3] -5.4% | [4] 2.2% | [5] 6.6% | [6] 6.55%

Cc1cc(=O)n(Cc2ccccc2)n1-c1ccccc1
inactive: [1] -11% | [2] 12.8% | [3] -0.4% | [4] 9.4% | [5] 1.2% | [6] -17%

NNC(=O)CCC(=O)Nc1ccc(Cl)cc1Cl
inactive: [1] -19.9% | [2] 0.65% | [3] -8.25% | [4] 26.9% | [5] 5.1% | [6] 30.9%

CCOC(=O)c1c(C)c2c(n1C)CC/C(=C/NCCc1ccccc1)C2=O
active: [1] 93% | [2] 79% | [3] 86.4% | [5] 90.5% | [6] 93.3%
inactive: [4] 29.8%

CC(=O)Oc1ccc2cc(Br)ccc2c1N(C(C)=O)C(C)=O
inactive: [1] 13.1% | [2] -7.35% | [3] 10.8% | [4] -66.5% | [5] 24.6% | [6] -1.85%

O=C1CCCC2=C1CC1=C(CCCC1=O)N2c1ccccc1C(=O)O
inactive: [1] -25.2% | [2] -20.8% | [3] -23.8% | [4] -5% | [5] -21.9% | [6] -36.3%

CCOc1ccc2nc(SCCl)sc2c1
inactive: [1] 6.1% | [2] -2.7% | [3] 7.65% | [4] -14.9% | [5] -35.1% | [6] 2.8%

CC(=O)N(c1ccc(NC(=O)c2ccc(N3C(=O)c4ccccc4C3=O)cc2[N+](=O)[O-])cc1)c1cc[n+](C)cc1
inactive: [1] -13.8% | [2] 2.3% | [3] -1% | [4] 9.35% | [5] -5.1% | [6] 3.75%

O=C(NC(Cc1cccnc1)C(=O)O)c1ccccc1 (configuration not stated)
inactive: [1] 2.85% | [2] 11.4% | [3] 8.55% | [4] -16.4% | [5] 12.9% | [6] 7.65%

CC1=CC2CC(C)C1(C)CCc1ccoc12 (configuration not stated)
inactive: [1] 2.8% | [2] -11.7% | [3] -2.8% | [4] 6.75% | [5] 9.85% | [6] 4.7%

O=C(c1ccc2ccccc2c1)C(Cl)C(Cl)c1ccccc1 (configuration not stated)
inactive: [1] -13.2% | [2] 10.8% | [3] -1.55% | [4] -15.8% | [5] 53.1% | [6] -6.15%

CCC1=CC(C(O)CC(C)C)C(C)(Cc2ccc(CC)cn2)NC1c1ccccc1 (configuration not stated)
inactive: [1] 24.9% | [2] 14.8% | [3] 40.2% | [4] 11.9% | [5] 54.1% | [6] 50.3%

COc1cccc(C2c3cc4c(cc3OC(N3CCCCC3)C2C)OCO4)c1O (configuration not stated)
inactive: [1] -22.5% | [2] -31.1% | [3] 0.15% | [4] 18.9% | [5] -2.5% | [6] 0.1%

Cc1ccc(S(=O)(=O)CN2CCC(=O)c3ccccc32)cc1
inactive: [1] 20.4% | [2] 12.6% | [3] -6.4% | [4] 11.4% | [5] 15.4% | [6] 0.25%

CCC[n+]1cccc(C#N)c1
inactive: [1] 6.15% | [2] 5.4% | [3] -7.35% | [4] -24.9% | [5] -4.2% | [6] 22.2%

Source: PubChem BioAssay (NCI)
